Experimental data taken from PubChem BioAssay (NCI).
About 83,000 compounds went through this panel and 20% of them were active in at least one assay; those are over-represented in the sample as a whole.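 Cell lines were cultured in 96-well plates, exposed to a single compound concentration, and assessed for percent growth 48 hours later.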 Active and inactive are the calls of the source. The calls were made as follows: active = growth percent below 10; inactive = the rest.

These compounds were tested on HCT-15 colon (assay: NCI-60 one-dose screen, 48 h (100 = growth as untreated, 0 = no growth, -100 = all killed)). Settings: 10 µM.

SMILES	growth
O=C1/C(=C\c2cn(C(=O)c3ccc(Cl)cc3)c3ccccc23)c2ccccc2N1C(=O)c1ccc(Cl)cc1	65.8% (inactive)
Cc1ccc(Nc2cc(C)nc(NCCCNc3ccnc4cc(Cl)ccc34)n2)cc1	-71.7% (active)
COc1ccc(-c2nnc(-c3c(-c4ccccc4)nc4ncccn34)o2)cc1OC	100% (inactive)
Oc1[nH]c2cc(Cl)ccc2c1/C=c1/ccc2c(c1)N=C(c1cc(F)cc(F)c1)N=2	37.3% (inactive)
Cc1cc(N(CCCNc2ccnc3cc(Cl)ccc23)Cc2ccc3c(c2)OCO3)nc(N2CCOCC2)n1	4.7% (active)
COc1cc(/C=N/NC(=O)c2ccccc2Nc2ccnc(C(F)(F)F)c2)ccc1O	106% (inactive)
Cc1cc(N(CCCNc2ccnc3cc(Cl)ccc23)Cc2ccc3c(c2)OCO3)nc(N2CCCCC2)n1	-78.3% (active)
Clc1ccc2c(NCCCNc3nccc(Nc4ccc(Br)cc4)n3)ccnc2c1	-65.8% (active)
Cc1cc(N(CCCNc2ccnc3cc(Cl)ccc23)Cc2cccs2)nc(Cl)n1	24.3% (inactive)
Clc1ccc(Nc2ccnc(NCCCNc3ccnc4cc(Cl)ccc34)n2)cc1	-60.6% (active)
Cc1cc(Cl)nc(N(CCCNc2ccnc3cc(Cl)ccc23)Cc2cccs2)n1	8.59% (active)
CCCCN(CCCC)c1cc(C(=O)CCCCCN)c2ccccc2n1	60.1% (inactive)
COc1ccc(-c2nc3sccn3c2-c2nc3c([nH]2)C(=O)c2ccccc2C3=O)cc1	87.8% (inactive)
CN(C)CCNC(=O)c1cccn2c(=O)c3cc4ccccc4cc3nc12	12.7% (inactive)
CC(C)=CCc1cc(O)cc2c1OC(C=C(C)C)C1=C2C(=O)C2=C(NCCS2(=O)=O)C1=O (centres undefined)	28.4% (inactive)
Clc1ccc(Nc2ccnc(NCCNc3ccnc4cc(Cl)ccc34)n2)cc1	3.75% (active)
COc1cc(-c2nc(-c3nnc(-c4ccc(F)c(Cl)c4)o3)c3ccccn23)cc(OC)c1OC	55.4% (inactive)
COc1ccc(-c2nc3ccccn3c2-c2nnc(-c3cc(OC)c(OC)c(OC)c3)o2)cc1	71.6% (inactive)
CN1CCC(CNc2cc(C3(C(=O)Nc4cc(C(=O)Nc5ccc(Cl)c(C(F)(F)F)c5)ccc4F)CC3)ncn2)CC1	-20.3% (active)
CN1CCC2(CC1)NC(=O)c1c(c3ccc(Cl)c(Cl)c3n1C)C2C#N (centres undefined)	82.6% (inactive)

SMILES	growth
COc1ccc(-c2nc3ncccn3c2-c2nnc(-c3ccsc3C)o2)cc1	88.9% (inactive)
COc1ccc2c(c1)/C(=C\c1c[nH]c3ccc(OC)cc13)C(=O)N2	31.6% (inactive)
O=C(Nc1cccc(Br)c1)c1cc(=O)[nH]c2ccccc12	92.4% (inactive)
NC(=O)CC1(c2ccccc2)CCCCC1	101% (inactive)
COC(=O)C(=C\c1ccc2c(c1)OCO2)/C(=C/c1ccc2c(c1)OCO2)C(=O)OC	97.8% (inactive)
Fc1ccc(-c2nnc(-c3c(-c4ccc(F)cc4)nc4ccccn34)o2)cc1	98.5% (inactive)
COc1ccc(Nc2cc(C)nc(NCCCNc3ccnc4cc(Cl)ccc34)n2)cc1	-55.8% (active)
COc1cc(-c2nnc(-c3c(-c4ccc(F)cc4)nc4ccccn34)o2)cc(OC)c1OC	90.6% (inactive)
CCN(CC)CCNc1ccc(CO)c2oc3cc(Cl)ccc3c(=O)c12	81% (inactive)
CC(C)=CCc1cc(O)cc2c1OC(C=C(C)C)C1=C2C(=O)C2=C(C1=O)S(=O)(=O)CCN2 (centres undefined)	58% (inactive)
Cc1cc(Nc2ccc(Cl)cc2)nc(NCCCNc2ccnc3cc(Cl)ccc23)n1	-54.3% (active)
CC12O[C@H](C[C@@H](OC(=O)c3ccccc3)[C@H]1O)n1c3ccccc3c3c4c(c5c6ccccc6n2c5c31)C(=O)NC4=O	77.7% (inactive)
Cc1ccc(C(=O)Nc2cccc(F)c2)cc1NC(=O)C1(c2ncnc3[nH]ccc23)CC1	88.8% (inactive)
COc1cc(-c2nc(-c3nnc(-c4ccccc4Cl)o3)c3ccccn23)cc(OC)c1OC	73.3% (inactive)
COc1ccc(Nc2ccnc(NCCNc3ccnc4cc(Cl)ccc34)n2)cc1	36.8% (inactive)
COc1cc(Nc2ccnc(NCCNc3ccnc4cc(Cl)ccc34)n2)cc(OC)c1	28.8% (inactive)
O=C(Nc1nc2ccc(F)cc2s1)c1cc(-c2ccc(F)cc2)n2nc(-c3ccccc3)cc2n1	90.8% (inactive)
CC12O[C@H](C[C@@H](O)[C@H]1O)n1c3ccccc3c3c4c(c5c6ccccc6n2c5c31)C(=O)N(CCCN)C4=O	96.4% (inactive)
COc1ccc(-c2nc3ncccn3c2-c2nnc(-c3ccc(F)cc3)o2)cc1	93.8% (inactive)
